Screening data deposited in PubChem BioAssay by National Center for Advancing Translational Sciences (NCATS).
Shown are actives, neighbours in structure and some others; about 8.8% of the full set was active somewhere.
LMNA splice mod – modulators of lamin A splicing. HeLa LMNA splicing GFP/RFP minigene ratio, 48 h. Potency, µM (highest dose often 46.1 µM), for inactives: top-dose ratio change, negative = inhibition, actives largely listed as inhibitors. hit rate 0.01% among 200,000; active = well fitted inhibition curve with a large enough effect in the signal ratio, with a control signal flat, not every such curve was filed as active; inconclusive = small, poorly fitted or top-dose-only effect, or effect the other way, or a change in a side signal; the % refers to the signal ratio; also: % is scaled to controls: 0 for no effect and ±100 for the full control effect
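Read-out is the ratio of GFP to DsRed2 object intensity, acquired by 488 nm laser-scanning cytometry on HeLa lamin A-EGFP minigene reporter cells. Compound incubation 48 hrs at 37 °C in Opti-MEM with 2% FBS; DMSO 0.5% final.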
HTT ATP protect – protects HTT-Q103 PC12 cells, measured by ATP; PC12 HTT-Q103 induced, cytoprotection, ATP luminescence, 40 h; hit rate 0.14% among 230,000; Potency, µM (highest dose often 56.4 µM), for inactives: cytoprotection (ATP increase), most hits filed as activators; AID 1471; active = well fitted curve in the direction sought with a large enough effect; inconclusive = small, poorly fitted or top-dose-only effect, or another doubt; inactive = no such curve, though single readings can be large; an effect the other way counts as inactive or inconclusive; also: % of control where 0% means no effect; nearly all actives have a fitted effect of over 45% in size
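ATP quantification (ATPlite) reports survival of PC12 cells in which tebufenozide, 100 nM final, switches on Htt exon 1 with 103 glutamines linked to GFP; compounds are titrated.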
ALDH1A1 inh – ALDH1A1 (human) enzyme inhibition | P00352 | Purified ALDH1A1, NADH fluorescence, propionaldehyde substrate | Potency, µM (highest dose often 75.3 µM), for the others: at the highest dose activity, negative = inhibition, most hits filed as inhibitors | hit rate 7.3% among 220,000;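 also: plate controls were no enzyme wells and a reference inhibitor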
Target sequence (P00352 whole entry, looked up): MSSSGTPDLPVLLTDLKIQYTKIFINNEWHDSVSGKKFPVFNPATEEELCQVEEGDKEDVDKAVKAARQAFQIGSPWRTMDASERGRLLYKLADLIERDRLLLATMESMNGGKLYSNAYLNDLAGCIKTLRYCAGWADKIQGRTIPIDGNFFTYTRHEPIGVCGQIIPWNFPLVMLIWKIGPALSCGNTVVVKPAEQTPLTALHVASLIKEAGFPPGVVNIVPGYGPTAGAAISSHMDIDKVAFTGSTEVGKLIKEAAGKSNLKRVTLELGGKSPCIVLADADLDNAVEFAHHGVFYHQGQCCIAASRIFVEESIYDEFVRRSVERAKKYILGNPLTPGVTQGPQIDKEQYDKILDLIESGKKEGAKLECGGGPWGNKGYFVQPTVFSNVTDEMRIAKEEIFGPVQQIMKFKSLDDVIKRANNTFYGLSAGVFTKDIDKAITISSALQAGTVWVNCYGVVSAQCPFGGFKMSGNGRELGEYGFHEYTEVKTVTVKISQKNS
HPGD block – inhibitors of human 15-hydroxyprostaglandin dehydrogenase (HPGD); Potency, µM, for the others: top-dose activity change, negative = inhibition, hits mostly inhibitors; P15428; hit rate 4.3% among 150,000; AID 894; purified HPGD, NADH fluorescence kinetic, PGE2 substrate; also: % is scaled to controls: 0 for no effect and ±100 for the full control effect
Target sequence (P15428 whole entry, looked up): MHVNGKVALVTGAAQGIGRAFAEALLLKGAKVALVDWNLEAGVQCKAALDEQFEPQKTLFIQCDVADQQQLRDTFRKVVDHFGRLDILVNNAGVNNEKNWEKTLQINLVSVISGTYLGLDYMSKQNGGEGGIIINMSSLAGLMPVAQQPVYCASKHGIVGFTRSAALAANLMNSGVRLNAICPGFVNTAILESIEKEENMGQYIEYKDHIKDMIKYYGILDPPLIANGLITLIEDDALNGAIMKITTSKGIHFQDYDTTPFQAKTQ
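NADH formation kinetics: reaction with 30 uM PGE2 and 1 mM NAD+ (final), 20 nM enzyme, Tris-HCl pH 8 with Tween 20, after 15 min compound preincubation at room temperature. Fluorescence change, last versus first of five reads.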
HttQ103 aggreg – inhibitors of mutant huntingtin aggregate formation in PC12 cells; PC12 HttQ103-GFP aggregates, Acumen cytometry, 40 h; Potency, µM (series often up to 46.1 µM), without a hit: at the top dose activity change, negative = inhibition, most hits filed as inhibitors; hit rate 1.1% among 220,000; active = well fitted curve in the direction sought with a large enough effect; inconclusive = small, poorly fitted or top-dose-only effect, or another doubt; inactive = no such curve, though single readings can be large; an effect the other way counts as inactive or inconclusive; also: % is scaled to controls: 0 for no effect and ±100 for the full control effect; nearly all actives have a fitted effect of over 60% in size
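Read-out: GFP aggregate count by laser scanning cytometer (488 nm excitation, 500-530 nm emission, 1–25 µm objects >6 SD above background). Cells: PC12, inducible HTTex1-Q103-GFP, 100 nM tebufenozide; compounds titrated.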
Active calls of the source: *; ? = inconclusive; . = no result shown; [ ] = remark or other dose. Unless noted, calls follow the shape of the dose curve; as a rule, active = well fitted inhibition curve with a large enough effect (not every such curve was filed as active); inconclusive = small, poorly fitted or top-dose-only effect, or another doubt; inactive = no such curve, though single readings can be large or run the other way. Potency is read from the fitted curve at half-maximal effect.

SMILES | LMNA splice mod | HTT ATP protect | ALDH1A1 inh | HPGD block | HttQ103 aggreg
CNc1ccc(Br)cc(C(=O)/C=C/c2ccc3c(c2)OCO3)c1=O | ? | -37.4% | 6.31µM* | 15.8µM* | 2.1%
CCN(CC)CCN1C(=O)C(=O)/C(=C(/O)c2cccc(OC)c2)C1c1ccccn1 (stereo not given) | 14.1% | -29.0% | ? | 31.6µM* | 16.4%
OCC1(CCOc2ccccc2)CCN(C2Cc3ccccc3C2)CC1 | . | -18.1% | ? | . | 9.5%
Cc1nonc1OCCNc1ccc([N+](=O)[O-])cc1[N+](=O)[O-] | ? | 3.2%[10 µM] | -7.6% | -14.9% | 24.0%
Cc1cccc(-c2oc(C)c(C)[n+]2[O-])c1 | -8.7% | 6.6% | 3.55µM* | -12.4% | -0.3%[9.22 µM]
O=C1NCCCc2c1oc1cc(Br)c(O)c(Br)c21 | ? | -21.7% | 3.98µM* | -22.9% | ?
Cc1nc2sc3c(c2c(=O)o1)CC(C)(C)OC3 | 9.7% | -9.0% | ? | -8.0% | 0.9%
C=CCn1c(SCC(=O)Nc2cccc3ccccc23)nnc1-c1cnccn1 | 2.2% | -4.8% | 5.3% | -13.9% | -8.3%
CCNc1nc(NC(C)C)nc(Oc2ccc(=O)n(C)n2)n1 | . | 7.7%[10 µM] | 10.5% | . | 11.6%[9.22 µM]
COCCn1c(=O)c(-c2cc(F)cc(F)c2)nc2cnc(OC)nc21 | . | -49.0% | ? | ? | .
CC(=O)NN1C(=O)/C(=C\c2ccccc2)SC1=S | -1.1% | 25.5% | 14.8% | -3.6% | 14.7%
O=C(NCCN1CCOCC1)c1ccc(-n2c(=O)c(=O)[nH]c3ccccc32)cc1 | . | . | 3.5% | -14.6% | .
COc1ccc(-c2nnc(NC(=O)c3ccc(S(=O)(=O)N4COCC4(C)C)cc3)o2)cc1 | ? | -59.2% | -12.7% | -10.1% | 31.6µM*
CCCCn1cc(S(=O)(=O)c2ccc(C)cc2)c(=O)c2cc(F)c(N3CCCCC3)cc21 | 17.7%[46 µM] | . | . | . | .
COc1ccccc1NC(=O)Cn1c(SCC(=O)N(C)c2ccccc2)nc2ccccc21 | 0.0%[46 µM] | . | . | . | .
CC1CCCC(C)N1C(=O)CSc1nnnn1-c1cccc2c1CCCC2 (stereo not given) | 3.2% | -56.8% | 28.2µM* | -15.6% | ?
O=C1CCC(=O)N1c1ccc(CSc2nc3ccccc3[nH]2)cc1 | ? | -27.8% | 14.1µM* | -21.3% | -30.6%
O=C(NNc1ccc(Cl)cc1)c1sccc1Cl | 18.8%[46 µM] | -5.4%[10 µM] | 8.91µM* | . | 13.3%[9.22 µM]
CCc1nc(SCc2ccccn2)[nH]c(=O)c1C | ? | -18.6%[10 µM] | -3.3% | . | 1.1%[9.22 µM]
COc1cccc2cc(-c3cn4c(n3)sc3cc(F)ccc34)c(=O)oc12 | 13.4%[46 µM] | . | . | . | .
CNC(=O)c1oc(-c2ccccc2)nc1C | 35.6%[46 µM] | 0.6% | 15.2% | . | -15.2%[9.22 µM]
CC(=O)OC1c2ccccc2C(=O)N1Cc1ccccc1Cl (stereo not given) | -7.4% | -4.2% | ? | 17.8µM* | -15.2%
CCOC(=O)CC(=O)CSc1nc2sc(C)cc2c(=O)n1Cc1ccco1 | 5.5% | -7.2% | 0.562µM* | 28.2µM* | 11.5%
CCCC(=O)Nc1sc(C)c(-c2ccc(OC)cc2)c1C#N | -1.9% | 31.5%[10 µM] | 3.1% | -9.0% | -3.9%
C[C@H]1/C=C\CC(=O)NCc2cccc(c2)CNC(=O)N[C@H]1c1ccccc1 | . | ? | 9.1% | -2.1% | .
SMILES | LMNA splice mod | HTT ATP protect | ALDH1A1 inh | HPGD block | HttQ103 aggreg
CC(C)(C)c1cc(NC(=O)COC(=O)c2ccc3c(=O)n4c(nc3c2)CCC4)n(-c2ccccc2)n1 | -9.3% | -9.4% | 3.98µM* | -23.1% | 5.2%
CCN(C(=O)COC(=O)CNC(=O)c1ccc2ccccc2c1)C1CCS(=O)(=O)C1 (stereo not given) | 6.5%[46 µM] | -0.5%[10 µM] | -2.5% | . | 5.7%
Cc1nc(CSc2nnc(N)s2)cs1 | 8.6%[46 µM] | -22.4% | -0.8% | . | -13.3%
CCOC(=O)c1sc2nc3c(cc2c1N)C(=O)CC(C)(C)C3 | -7.3% | . | 0.501µM* | -9.4% | -20.3%
CSc1ccc(Cl)c(C(=O)OCC(=O)NCc2ccco2)c1 | 20.4% | -7.3% | ? | ? | 6.3%
COc1cc(CC(=O)NCc2ccco2)cc(OC)c1OC | 6.8% | 0.2% | -1.2% | -4.3% | -9.1%
C=CCNc1nnc(SC2CC(=O)N(c3ccc(OCCC)cc3)C2=O)s1 (stereo not given) | ? | -115.9% | 0.562µM* | 14.1µM* | 3.9%[9.22 µM]
CN(c1nc2c(c(=O)n(C)c(=O)n2C)n1CC(=O)c1ccccc1)C1CCCCC1 | 7.8% | -12.8%[0.074 µM] | 28.2µM* | -8.2% | -3.6%
COc1ccc(CC2(CO)CCN(S(=O)(=O)c3sccc3C)CC2)cc1 | . | 16.4%[10 µM] | 8.91µM* | . | 10.6%[9.22 µM]
O=C1c2ccccc2C(Nc2ccc(S(=O)(=O)N3CCCCC3)cc2)N1c1ccccn1 (stereo not given) | 6.7% | 18.4%[10 µM] | 5.01µM* | -8.0% | 4.7%
Fc1ccccc1-c1csc(=Nc2cccnc2)n1CC1CCCO1 (stereo not given) | ? | 9.1%[10 µM] | 2.3% | -27.2% | 3.4%
Cc1ccc(S(=O)(=O)Oc2cc(S(=O)(=O)O)cc3cc(S(=O)(=O)O)cc(N)c23)cc1 | . | -2.4%[10 µM] | -0.3%[13.5 µM] | -10.5% | .
CO/N=C(/C(=O)N[C@@H]1C(=O)N2C(C(=O)O)=C(CSc3cnns3)CS[C@H]12)c1csc(N)n1 | . | -3.5% | . | . | -9.0%
CC(C)(CN)CN | . | 4.7%[10 µM] | 6.5%[13.5 µM] | -0.3% | .
COc1ccc(NS(=O)(=O)c2ccc(N3CCCC3)c(NC(=S)Nc3ccc(SC(F)F)cc3)c2)cc1 | ? | 24.2%[10 µM] | 3.55µM* | 3.55µM* | -5.0%
O=C(CC1Sc2ncnn2C1=O)Nc1ccccc1 (stereo not given) | -7.9% | 7.5% | 2µM* | 15.8µM* | 6.6%[9.22 µM]
CCOC(=O)c1sc(NC(=O)CSc2n[nH]c(-c3ccncc3)n2)c(C#N)c1C | ? | -90.8%[10 µM] | 35.5µM* | 5.01µM* | 7.08µM*
Cc1ccc(-c2nc3ccccc3[nH]2)cc1NC(=S)NC(=O)c1ccccc1Br | 8.9%[0.0737 µM] | -83.6% | 28.2µM* | -14.8% | ?
CCCS(=O)(=O)N1CCC(C(=O)NC2CCCCC2C)CC1 (stereo not given) | 3.7% | -11.8% | 10µM* | . | 4.1%
COc1cccc(-n2nnc3c(=O)n(Cc4c(F)cccc4Cl)cnc32)c1 | 4.5% | -9.5%[0.074 µM] | ? | 28.2µM* | 3.16µM*
C=CCNC(=O)c1onc(CSc2ccc(C(C)C)cc2)c1C(=O)O | ? | 4.9% | -10.8% | 14.1µM* | -7.4%
CCCCc1nc2c(c3c1C[C@H](C)OC3)CN(S(=O)(=O)c1ccccc1C(=O)OC)CC2 | -10.7%[9.22 µM] | -8.9%[10 µM] | 6.2%[13.5 µM] | -8.3% | .
Cc1ccc(S(=O)(=O)N(c2nc(N(C)C)nc(N(C)C)n2)n2cnnc2)cc1 | 3.1% | -2.9% | 5.01µM* | -5.5% | -22.9%
CCCC(=O)Nc1nc(C)c(-c2csc(Nc3ccccc3C)n2)s1 | 3.8% | -29.2% | 10µM* | 31.6µM* | 23.0%
CCN(C(=O)c1cc2cccc(OC)c2oc1=O)c1ccccc1 | -0.3% | -0.4% | -2.5% | 22.4µM* | -1.1%
CCOc1cccc(/C(O)=C2/C(=O)C(=O)N(CCOC)C2c2ccco2)c1 (stereo not given) | 13.3% | -3.7% | 25.1µM* | -22.2% | 25.6%
